Out of some 290,000 compounds screened, about 3,100 (1.1%) were called active. Cut-off read from the data, not from the text of the source: active = inhibition above about 16% (passing the limit was not always enough); inactive = the rest. For the sample, actives were picked, then their nearest neighbours and some compounds at random.

This experiment deals with Neuropeptides B/W receptor type 1 (Homo sapiens) (UniProt P48145). The experiment is described as follows: blockers of human neuropeptide B/W receptor 1 – cell-based, fluorescence, single concentration, primary screen (AID 1861).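 Note: cells stimulated with the agonist NPW; 0% = agonist with vehicle and 100% = vehicle without agonist.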 Particulars: GPR7-expressing cells, fluorescence antagonist assay; at 4.4 µM; stronger effect = higher value.
Neuropeptides B/W receptor type 1 (Homo sapiens), sequence (P48145 whole entry, looked up): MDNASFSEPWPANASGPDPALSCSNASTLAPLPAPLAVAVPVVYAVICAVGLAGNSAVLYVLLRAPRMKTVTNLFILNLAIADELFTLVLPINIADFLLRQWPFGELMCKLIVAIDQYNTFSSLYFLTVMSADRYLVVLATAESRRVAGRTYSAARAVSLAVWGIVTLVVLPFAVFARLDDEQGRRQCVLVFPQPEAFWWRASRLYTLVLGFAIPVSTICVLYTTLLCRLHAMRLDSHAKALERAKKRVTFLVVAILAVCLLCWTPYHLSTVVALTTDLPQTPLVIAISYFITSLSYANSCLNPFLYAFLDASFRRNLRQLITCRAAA
Turning to `CC(=O)Nc1ccc(S(=O)(=O)N(C)CC(=O)NCCC2=CCCCC2)cc1`, the inhibition was 26.4% (active).
The same measure for `Cc1cc(NC(=O)CSc2nnc(Nc3ccccc3F)s2)no1`: -3.75% (inactive); for `COc1cccc(C(C(=O)NC2CCCC2)N(C(=O)c2ccco2)c2cccc(C(C)=O)c2)c1OC` (configuration not stated): 2.78% (inactive); for `CCN1CCN(c2ccc(S(=O)(=O)N3CCCCC3)cc2NC(=O)Cc2c(Cl)cccc2Cl)CC1`: 1.74% (inactive).
As for `Cc1cccc(NC(=S)NCCc2ccc(Cl)cc2)c1C`, the inhibition was -3.82% (inactive).
As to `COc1ccc(S(=O)(=O)N2CCCCC2)cc1Br`, the inhibition is 20.2% (active).
Take `COc1cc(OC)c(NC(=O)C2CCCN2C(=O)OCc2ccccc2)cc1Cl` (configuration not stated): the inhibition is 3.66% (inactive).
Turning to `CC1=C(C(=O)OC(C)(C)C)C(c2ccc(Br)cc2)NC(=O)N1CCCC(=O)O` (configuration not stated), the inhibition was -5.35% (inactive).
As for `COc1ccc(C(CNCC(=O)Nc2ccccc2F)N(C)C)cc1` (configuration not stated), the inhibition was 0.06% (inactive).
On to `CCN(CC)c1ccc(C2C3CCCCC3(O)CCN2CC(=O)Nc2ccccc2)cc1` (configuration not stated), for which the inhibition is 0.06% (inactive).
`CCc1ccc(NC(=O)Cn2nnc(C(=O)NCc3ccc(OC)cc3)c2N)cc1`: the inhibition was -9.93% (inactive).
Consider `O=C(c1ccccc1)N1CCC(CC2CC(c3ccc(Cl)cc3)=NO2)(C(=O)NCC2CCCCC2)CC1` (configuration not stated), for which the inhibition is -2.72% (inactive).
The same measure for `O=C(c1cc(COc2ccc(F)c(F)c2)on1)N1CCOCC1`: 1.79% (inactive); for `Cc1ccc(N(Cc2ccccc2O)C(=O)c2ccccc2F)cc1`: -15.3% (inactive); for `O=C(Nc1ccc(C2CC2(Cl)Cl)cc1)c1cccc([N+](=O)[O-])c1` (configuration not stated): -6.54% (inactive).
With `COc1ccc(/C=N/NC(=O)C2CC2)c(OC)c1OC` the figure was -4.35% (inactive); with `CCSc1nsc(NC(=O)Nc2ccccc2OC)n1`, 0.35% (inactive).
Turning to `O=C(Nc1cccc(Cl)c1Cl)c1ccccc1NC(=O)C1CC=CCC1C(=O)O` (configuration not stated), the inhibition is 1.26% (inactive).
Turning to `CC1CN(C(=O)CCC(=O)NCCCN2CCC(Cc3ccccc3)CC2)c2cc(Cl)ccc2O1` (configuration not stated), the inhibition is 25.7% (active).
The same measure for `COc1ccccc1CNC(=O)c1ccc(N(C)S(=O)(=O)c2ccc(C)cc2)cc1`: -3.56% (inactive); for `CC(=O)NCCC(=O)Nc1cc(S(=O)(=O)N2CCCCC2)ccc1Oc1cccc(C)c1`: 9.48% (inactive).
With `O=C(CC(O)(C(F)(F)F)C(F)(F)F)Nc1ccc(Cl)c(Cl)c1` the figure was 28.9% (active).
As for `COCCCNC(=S)N1CCN(c2nc(-c3cccc(OC)c3)cs2)CC1`, the inhibition is 42.1% (active).
`O=C(CSc1nnc(-c2ccco2)o1)NCC(=O)c1ccccc1`: the inhibition is 37.5% (active).
The same measure for `CC1=CCC2C(=O)N(c3cccc(C(=O)NC(C)c4ccccc4)c3)C(=O)C2C1` (configuration not stated): 0.74% (inactive); for `COc1ccc(Nc2cc(C)nc(-n3nc(C)cc3C)n2)cc1`: 20.7% (active).
For the compound `COc1cccc(-n2c(SCC(=O)c3c[nH]c4ccccc34)nc3ccccc3c2=O)c1`, the inhibition is -11.6% (inactive).
With `CCCC(=O)Nc1nc2ccc(NC(=O)c3c(F)c(F)c(OC)c(F)c3F)cc2s1`, the inhibition is 36.2% (active).
For `COc1cccc(/C=N/Nc2ccc(Cl)nn2)c1`, the inhibition is -14.8% (inactive).
The same measure for `CCNC(=S)N(CCN(CC)CC)Cc1cc2cc3c(cc2[nH]c1=O)OCCO3`: -10.2% (inactive); for `COc1ccc(-n2nc(C(=O)NCC(=O)N3CCN(c4ccccc4OC)CC3)c3ccccc3c2=O)c(OC)c1`: 1.21% (inactive).
On to `C/C(=N\NC(=O)c1cccc([N+](=O)[O-])c1)c1cccnc1`, for which the inhibition was -13.8% (inactive).
With `COCCn1cnc2c1c(=O)n(CC(=O)NN)c(=O)n2Cc1ccccc1` the figure was -7.23% (inactive); with `Cc1ccc2[nH]cc(CCNC(=O)c3ccc([N+](=O)[O-])cc3)c2c1`, 25% (active).
Turning to `O=C(/C=C/c1cccs1)c1cc(Cl)ccc1OC(=O)N1CCOCC1`, the inhibition was -2.52% (inactive).
With `CS(=O)(=O)Nc1ccc(C2=NN(S(C)(=O)=O)C(c3cccs3)C2)cc1` (configuration not stated) the figure was -8.38% (inactive); with `O=C(Nc1c2c(nn1-c1ccccc1)CS(=O)(=O)C2)C1CCCC1`, 4.15% (inactive); with `COc1ccc(CC(=O)Nc2cc(S(=O)(=O)N3CCCCC3)ccc2N2CCN(C)CC2)cc1`, 19.6% (active).
For `COc1ccc(CC(NC(C)=O)C(=O)NC2CCN(C(=O)c3ccc(OC)c(OC)c3)CC2)cc1OC` (configuration not stated), the inhibition was 1.05% (inactive).
For the compound `Cc1cccc(NC(=O)CSc2nnc(-c3ccco3)o2)c1`, the inhibition was 2.82% (inactive).
With `O=C1CCC([N+](=O)[O-])C(c2ccccc2Br)N1` (configuration not stated) the figure was -13.4% (inactive).
In the case of `CCC(=O)c1ccc(N2CCN(C(=O)c3cc([N+](=O)[O-])ccc3F)CC2)c(F)c1`, the inhibition is 8.34% (inactive).
With `O=C(Nc1cccc(Cl)c1)c1cc([N+](=O)[O-])ccc1N1CCN(CCO)CC1`, the inhibition was 6.31% (inactive).
In the case of `O=C(NCCNc1ccc([N+](=O)[O-])cc1Cl)c1ccccc1F`, the inhibition was 33.5% (active).
Take `Cc1ccc(NC(=S)NCCc2ccc(Cl)cc2)c(C)c1`: the inhibition was -19.2% (inactive).
`O=C(COC(=O)c1cccs1)Nc1ccccc1Cl`: the inhibition is -12.8% (inactive).
The same measure for `CCN1CCN(CCNC(=O)c2ccc(/C=C3/Sc4ccccc4N(Cc4cccc(C)c4)C3=O)cc2)CC1`: 3.05% (inactive).
On to `COc1ccc(NC(=S)N2CCc3cc(OC)c(OC)cc3C2)cc1`, for which the inhibition is 2.63% (inactive).
Take `O=S(=O)(Nc1ccc2[nH]ncc2c1)c1ccccc1Cl`: the inhibition is 6.14% (inactive).
Regarding `COc1ccc(C(=O)N2CCc3cc(OC)c(OC)cc3C2c2cccc([N+](=O)[O-])c2)cc1` (configuration not stated), the inhibition was -1.43% (inactive).
On to `COc1ccccc1N(CC(=O)N/N=C(\C)c1ccccc1O)S(=O)(=O)c1ccc(C)cc1`, for which the inhibition was -9.35% (inactive).
Turning to `COc1ccccc1NC(=O)CSc1nc2sc3c(c2c(=O)n1-c1ccccc1)CCN(C)C3`, the inhibition is 4.04% (inactive).
Regarding `CN1CCN(CCNC(=O)Nc2ccc([N+](=O)[O-])cc2)CC1`, the inhibition is 1.21% (inactive).
`CC1(C)C(C=C(Cl)Cl)C1C(=O)NC(O)C(=O)c1ccccc1` (configuration not stated): the inhibition was -5.98% (inactive).
With `CCn1c(COc2ccccc2)nnc1SCC(=O)NCc1ccco1`, the inhibition was 3.08% (inactive).
For `Cc1ccc(F)c(NC(=O)CCOc2ccccc2C)c1`, the inhibition was -9.71% (inactive).
As for `CC(C)OC(=O)CN1C(=O)c2ccccc2C1=O`, the inhibition was 20.4% (active).
Turning to `O=S(=O)(Nc1ccccn1)c1ccc(Oc2ccccc2)cc1`, the inhibition is -3.88% (inactive).
Consider `CCOc1ccc(CN2CCC(n3nccc3NC(=O)C3CC3)CC2)cc1CO`, for which the inhibition was 1.55% (inactive).
The same measure for `Fc1ccc(-c2ccc(-c3nn4c(-c5ccco5)nnc4s3)o2)cc1`: 29% (active); for `CSc1nc2ccc(NC(=O)c3c(F)cccc3F)cc2s1`: -5.74% (inactive).
For `O=C(O)c1ccc(S(=O)(=O)N2CCOCC2)o1`, the inhibition was 1.56% (inactive).
Turning to `Cc1ccccc1/C=C\c1nc(O)c([N+](=O)[O-])c(=O)[nH]1`, the inhibition is -0.51% (inactive).
`COc1cccc(OC)c1C(=O)NC(=S)Nc1ccc(N2CCOCC2)c(Cl)c1`: the inhibition was -6.83% (inactive).
On to `CN(C(=O)c1cccc(OC2CCN(S(=O)(=O)N(C)C)CC2)c1)C1CCOC1` (configuration not stated), for which the inhibition was -0.89% (inactive).
Consider `CS(=O)(=O)N(Cc1nc2sc3c(c2c(=O)[nH]1)CCCC3)C1CCCCC1`, for which the inhibition was 1.34% (inactive).
Take `Cc1ccc(-c2c[n+](CC(=O)Nc3ccccc3)c3n2CCC3)cc1`: the inhibition is -3.52% (inactive).
The same measure for `COc1ccccc1N1CCN(C(=O)c2ccc(NC3=NC4CS(=O)(=O)CC4S3)cc2)CC1` (configuration not stated): -7.21% (inactive); for `Cc1ccc(C(=O)OCC(=O)NC(=O)Cc2ccccc2)c(O)c1`: -16.1% (inactive); for `CCCCCCn1c(CN2CCCCC2)nc2c1c(=O)n(C)c(=O)n2C`: 0.86% (inactive).
Consider `O=C(COC(=O)c1ccc(F)cc1)NCCCc1ccccc1`, for which the inhibition is 12.2% (inactive).
With `Cc1ccc(F)cc1NC(=O)c1ccc2c(c1)OCO2` the figure was -15.9% (inactive); with `CCc1cccc(C)c1NS(=O)(=O)c1c(C)nc2sccn2c1=O`, -6.98% (inactive).
Consider `O=C(CC(=O)Nc1ccc(Cl)c(Cl)c1)N/N=C/c1ccc(O)cc1`, for which the inhibition was 24.6% (active).
For the compound `Cc1cc(NC(=O)Nc2c[nH]c(=O)[nH]c2=O)ccc1Br`, the inhibition is -12.8% (inactive).
`COc1ccc(C(=O)NC2CCN(C(=O)Nc3ccc(F)cc3)CC2)cc1`: the inhibition is -10.4% (inactive).
`Cc1cc(OC(C)C(=O)NC2CC(C)(C)NC(C)(C)C2)c2c(C)cc(=O)oc2c1` (configuration not stated): the inhibition was 27.1% (active).
With `CCOc1ccc(N/C(N)=N/c2nc(C)c(C)c(=O)[nH]2)cc1` the figure was 6% (inactive).
For `CCOc1ccc2nc(N(CCN(C)C)C(=O)c3ccc4ccccc4c3)sc2c1`, the inhibition is 3% (inactive).
Take `O=C(CSc1nnnn1-c1ccccc1)NCc1ccco1`: the inhibition is -5.34% (inactive).
As for `CNC(=O)c1sc(Nc2ccc(OCc3ccccc3)cc2)nc1C`, the inhibition was 1.33% (inactive).
Consider `O=C(NC(=O)c1ccccc1)NC(=O)c1ccccc1`, for which the inhibition was 6% (inactive).
For the compound `CCCCCCCCCCOC(=O)Cn1c(COc2cccc(OC)c2)[n+](C)c2ccccc21`, the inhibition was 65% (active).
Regarding `COc1ccc(CS(=O)/C(Cl)=C(/Cl)C(=O)Nc2ccc(OC)nc2)cc1` (configuration not stated), the inhibition was 24.2% (active).
For the compound `O=C(NCc1cccc(CNC(=O)Nc2cccc(O)c2)c1)Nc1cccc(O)c1`, the inhibition is -9.18% (inactive).
Take `Cc1cccc(-n2c(SCC(=O)Nc3cccc(S(=O)(=O)NC4=NCCCCC4)c3)nc3ccccc3c2=O)c1C`: the inhibition was 27.4% (active).
Regarding `COC(=O)c1cc(S(=O)(=O)Nc2ccc(C)c(F)c2)c[nH]1`, the inhibition was 4.7% (inactive).
The same measure for `Oc1ccccc1CNc1ncc(Br)cc1Br`: -17.9% (inactive); for `CC(C)[C@H](NC(=O)N1CCn2c1nc1ccccc12)C(=O)NC1CC1`: -2.43% (inactive).
For `Cc1ccc(S(=O)(=O)NCc2ccc(C(=O)NC3CCC(C)CC3)cc2)cc1` (configuration not stated), the inhibition is -11.8% (inactive).
As for `Cn1c2ccc(F)cc2c2nnc(NN)nc21`, the inhibition was -11.3% (inactive).
With `Cc1ccccc1Nc1nnc(SCC(=O)c2cc3ccccc3o2)s1` the figure was 28% (active).

These data come from PubChem BioAssay AID1861 (The Scripps Research Institute Molecular Screening Center, 2009).
